Measurements as given in paper PMC7862700, “An all-to-all approach to the identification of sequence-specific readers for epigenetic DNA modifications on cytosine”.

Columns and labels:
Experiment in all cases: DAPPL (digital affinity profiling via proximity ligation, sequencing); 10 mM Tris-HCl pH 7.5, 50 mM NaCl, 1 mM DTT, 4% glycerol, room temperature, 30 min; GST-TFs on glutathione beads, 16-mer random dsDNA library, 0.1% formaldehyde crosslink after washing; high values mean tight binding
[1] = target: T1, FLI1 (Homo sapiens, UniProt Q01543 1-452); settings: protein: recombinant; tags: N-terminal GST; dsDNA, one strand shown
T1 sequence: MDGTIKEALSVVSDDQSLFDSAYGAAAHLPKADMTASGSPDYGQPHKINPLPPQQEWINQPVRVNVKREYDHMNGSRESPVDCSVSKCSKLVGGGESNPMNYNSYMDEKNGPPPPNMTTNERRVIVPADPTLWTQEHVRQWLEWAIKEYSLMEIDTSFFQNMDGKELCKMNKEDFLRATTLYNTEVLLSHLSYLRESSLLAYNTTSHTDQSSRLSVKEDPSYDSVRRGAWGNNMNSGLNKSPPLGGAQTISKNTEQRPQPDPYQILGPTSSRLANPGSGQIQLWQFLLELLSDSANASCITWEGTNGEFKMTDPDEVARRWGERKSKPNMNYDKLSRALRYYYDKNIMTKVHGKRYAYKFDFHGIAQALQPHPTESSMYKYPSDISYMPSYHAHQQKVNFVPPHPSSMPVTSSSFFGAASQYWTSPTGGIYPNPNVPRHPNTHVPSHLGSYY
Procedure, shortened: (§1)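 A tag-only sample was pooled with DNA-barcoded human transcription factors that had been expressed in yeast as GST fusions and captured on glutathione beads. The pools were incubated for 30 min at room temperature with 200 nmole of a random double-stranded 16-mer DNA library in Tris/NaCl/DTT/glycerol buffer, then washed, crosslinked with 0.1% formaldehyde, proximity-ligated (BsaI/T4 ligase, 1 h, 37 °C), PCR-amplified and sequenced on an Illumina NextSeq500. Binding signal is each hexamer's read frequency for a factor divided by its frequency for the tag-only sample.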

[2] = target: T2, ELK1 (Homo sapiens, UniProt P19419 1-428); settings: protein: recombinant; tags: N-terminal GST; dsDNA, one strand shown
T2 sequence: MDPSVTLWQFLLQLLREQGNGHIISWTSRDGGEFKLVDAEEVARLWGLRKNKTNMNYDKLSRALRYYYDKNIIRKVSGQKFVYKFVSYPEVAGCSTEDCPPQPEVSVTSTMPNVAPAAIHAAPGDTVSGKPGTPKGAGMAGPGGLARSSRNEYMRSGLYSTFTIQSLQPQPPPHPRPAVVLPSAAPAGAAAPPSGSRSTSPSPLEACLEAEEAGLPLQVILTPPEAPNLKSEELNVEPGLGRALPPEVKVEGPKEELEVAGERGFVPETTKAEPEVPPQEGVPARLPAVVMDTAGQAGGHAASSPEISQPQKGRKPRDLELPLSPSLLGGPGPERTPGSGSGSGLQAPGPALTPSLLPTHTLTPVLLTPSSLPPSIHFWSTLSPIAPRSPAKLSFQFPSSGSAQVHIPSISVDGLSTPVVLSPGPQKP
Procedure, shortened: as §1

[3] = target: T3, GABPA (Homo sapiens, UniProt Q06546 1-454); settings: protein: recombinant; tags: N-terminal GST; dsDNA, one strand shown
T3 sequence: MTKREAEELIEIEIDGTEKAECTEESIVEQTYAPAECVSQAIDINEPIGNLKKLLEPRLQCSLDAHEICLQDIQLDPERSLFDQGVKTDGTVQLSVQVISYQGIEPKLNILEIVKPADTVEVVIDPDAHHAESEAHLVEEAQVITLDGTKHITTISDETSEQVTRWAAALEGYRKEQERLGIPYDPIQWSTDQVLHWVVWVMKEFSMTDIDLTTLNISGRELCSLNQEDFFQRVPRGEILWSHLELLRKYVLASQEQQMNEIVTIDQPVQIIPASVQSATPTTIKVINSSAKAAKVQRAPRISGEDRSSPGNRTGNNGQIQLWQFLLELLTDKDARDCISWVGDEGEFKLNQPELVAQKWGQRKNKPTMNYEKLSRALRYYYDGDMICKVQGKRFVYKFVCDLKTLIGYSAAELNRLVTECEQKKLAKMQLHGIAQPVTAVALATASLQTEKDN
Procedure, shortened: as §1

[4] = target: T4, ERG (Homo sapiens, UniProt P11308 1-479); settings: protein: recombinant; tags: N-terminal GST; dsDNA, one strand shown
T4 sequence: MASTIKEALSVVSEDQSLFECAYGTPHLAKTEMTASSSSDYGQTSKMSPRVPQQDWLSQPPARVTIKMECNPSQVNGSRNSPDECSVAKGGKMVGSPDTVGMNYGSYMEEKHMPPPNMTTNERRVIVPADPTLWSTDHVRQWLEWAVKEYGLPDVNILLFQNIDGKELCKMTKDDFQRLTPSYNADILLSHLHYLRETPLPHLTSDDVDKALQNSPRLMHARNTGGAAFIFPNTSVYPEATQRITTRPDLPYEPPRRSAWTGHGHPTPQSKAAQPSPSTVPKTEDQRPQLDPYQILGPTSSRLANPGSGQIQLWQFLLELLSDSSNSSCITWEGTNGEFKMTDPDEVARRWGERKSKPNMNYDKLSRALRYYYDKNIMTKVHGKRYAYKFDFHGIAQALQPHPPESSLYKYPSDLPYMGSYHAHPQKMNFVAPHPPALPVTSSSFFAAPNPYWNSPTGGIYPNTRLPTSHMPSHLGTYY
Procedure, shortened: as §1

[5] = target: ELF1 (Homo sapiens, UniProt P32519 1-619); settings: protein: recombinant; tags: N-terminal GST; dsDNA, one strand shown
Sequence of ELF1 (P32519 whole entry): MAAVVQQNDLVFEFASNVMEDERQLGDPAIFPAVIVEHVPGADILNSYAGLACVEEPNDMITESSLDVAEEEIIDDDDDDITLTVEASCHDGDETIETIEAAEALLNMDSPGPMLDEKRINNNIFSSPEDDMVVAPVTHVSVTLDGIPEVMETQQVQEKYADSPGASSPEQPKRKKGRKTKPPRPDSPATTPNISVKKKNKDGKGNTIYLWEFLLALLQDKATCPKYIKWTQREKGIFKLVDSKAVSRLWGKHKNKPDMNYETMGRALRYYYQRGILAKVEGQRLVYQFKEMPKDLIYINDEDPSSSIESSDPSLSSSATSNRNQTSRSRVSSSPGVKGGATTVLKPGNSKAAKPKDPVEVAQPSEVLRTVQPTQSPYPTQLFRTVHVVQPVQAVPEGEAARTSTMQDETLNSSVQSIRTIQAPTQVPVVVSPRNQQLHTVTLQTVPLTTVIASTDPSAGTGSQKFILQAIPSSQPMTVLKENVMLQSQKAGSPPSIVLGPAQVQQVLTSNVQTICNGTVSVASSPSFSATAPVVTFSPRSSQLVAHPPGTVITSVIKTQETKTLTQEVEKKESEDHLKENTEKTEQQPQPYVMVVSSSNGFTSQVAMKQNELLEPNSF
Procedure, shortened: as §1

[6] = target: T5, EHF (Homo sapiens, UniProt Q9NZC4 1-300); settings: protein: recombinant; tags: N-terminal GST; dsDNA, one strand shown
T5 sequence: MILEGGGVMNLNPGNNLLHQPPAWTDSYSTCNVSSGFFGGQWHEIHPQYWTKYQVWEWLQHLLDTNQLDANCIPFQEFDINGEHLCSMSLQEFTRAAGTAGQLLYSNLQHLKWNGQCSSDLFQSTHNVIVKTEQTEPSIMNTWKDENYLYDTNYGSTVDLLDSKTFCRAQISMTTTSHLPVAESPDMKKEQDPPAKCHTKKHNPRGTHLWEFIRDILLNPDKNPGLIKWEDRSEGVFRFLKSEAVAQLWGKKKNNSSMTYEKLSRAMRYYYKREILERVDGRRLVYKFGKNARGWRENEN
Procedure, shortened: as §1

[7] = target: SPI1 (Homo sapiens, UniProt P17947 1-270); settings: protein: recombinant; tags: N-terminal GST; dsDNA, one strand shown
Procedure, shortened: as §1

[8] = target: SPIB (Homo sapiens, UniProt Q01892 1-262); settings: protein: recombinant; tags: N-terminal GST; dsDNA, one strand shown
Sequence of SPIB (Q01892 whole entry): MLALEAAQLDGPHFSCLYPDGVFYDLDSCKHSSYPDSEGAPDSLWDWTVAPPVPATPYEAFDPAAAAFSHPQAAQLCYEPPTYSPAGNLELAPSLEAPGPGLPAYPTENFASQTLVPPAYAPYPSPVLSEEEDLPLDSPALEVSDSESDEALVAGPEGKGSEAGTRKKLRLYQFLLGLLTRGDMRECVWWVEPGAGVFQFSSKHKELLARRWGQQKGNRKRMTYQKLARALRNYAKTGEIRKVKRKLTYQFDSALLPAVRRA
Procedure, shortened: as §1

[9] = target: T6, FEV (Homo sapiens, UniProt Q99581 1-238); settings: protein: recombinant; tags: N-terminal GST; dsDNA, one strand shown
T6 sequence: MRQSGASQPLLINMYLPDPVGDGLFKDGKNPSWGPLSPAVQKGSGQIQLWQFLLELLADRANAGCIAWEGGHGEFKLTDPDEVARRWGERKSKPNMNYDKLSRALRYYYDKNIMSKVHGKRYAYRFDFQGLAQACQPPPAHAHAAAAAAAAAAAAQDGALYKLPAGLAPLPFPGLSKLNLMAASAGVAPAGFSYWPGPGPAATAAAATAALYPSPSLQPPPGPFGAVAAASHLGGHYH
Procedure, shortened: as §1

[10] = target: ETV5 (Homo sapiens, UniProt P41161 1-510); settings: protein: recombinant; tags: N-terminal GST; dsDNA, one strand shown
Sequence of ETV5 (P41161 whole entry): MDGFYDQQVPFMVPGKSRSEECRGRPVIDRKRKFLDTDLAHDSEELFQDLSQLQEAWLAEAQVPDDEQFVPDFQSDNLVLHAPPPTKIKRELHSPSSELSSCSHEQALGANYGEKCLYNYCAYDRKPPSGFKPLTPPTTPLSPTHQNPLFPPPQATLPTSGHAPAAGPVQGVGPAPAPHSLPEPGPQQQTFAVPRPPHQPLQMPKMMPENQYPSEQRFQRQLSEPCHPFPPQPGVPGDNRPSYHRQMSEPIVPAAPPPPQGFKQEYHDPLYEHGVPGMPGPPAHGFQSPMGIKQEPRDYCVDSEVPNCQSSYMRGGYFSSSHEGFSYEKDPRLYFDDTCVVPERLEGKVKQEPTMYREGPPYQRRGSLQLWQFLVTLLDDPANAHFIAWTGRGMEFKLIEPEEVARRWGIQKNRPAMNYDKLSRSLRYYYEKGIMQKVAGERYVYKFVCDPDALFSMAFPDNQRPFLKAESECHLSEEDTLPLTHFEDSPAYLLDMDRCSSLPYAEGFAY
Procedure, shortened: as §1

[11] = target: HSF1 (Homo sapiens, UniProt Q00613 1-529); settings: protein: recombinant; tags: N-terminal GST; chain copies: 3; dsDNA, one strand shown
Sequence of HSF1 (Q00613 whole entry): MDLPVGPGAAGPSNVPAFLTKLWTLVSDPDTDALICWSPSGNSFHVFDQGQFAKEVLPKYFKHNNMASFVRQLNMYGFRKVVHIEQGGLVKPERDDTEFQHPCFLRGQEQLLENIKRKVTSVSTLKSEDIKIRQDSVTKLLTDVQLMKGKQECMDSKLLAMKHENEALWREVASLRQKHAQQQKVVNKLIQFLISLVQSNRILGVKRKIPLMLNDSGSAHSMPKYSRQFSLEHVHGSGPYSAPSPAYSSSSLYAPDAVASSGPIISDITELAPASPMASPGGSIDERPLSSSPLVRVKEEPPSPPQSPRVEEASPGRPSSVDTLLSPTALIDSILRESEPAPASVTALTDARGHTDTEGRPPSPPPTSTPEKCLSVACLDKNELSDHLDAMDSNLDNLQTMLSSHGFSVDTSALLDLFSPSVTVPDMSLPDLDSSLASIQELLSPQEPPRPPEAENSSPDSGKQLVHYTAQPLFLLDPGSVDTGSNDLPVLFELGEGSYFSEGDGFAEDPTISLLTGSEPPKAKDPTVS
Procedure, shortened: as §1

[12] = target: T7, SPIC (Homo sapiens, UniProt Q8N5J4 1-248); settings: protein: recombinant; tags: N-terminal GST; dsDNA, one strand shown
T7 sequence: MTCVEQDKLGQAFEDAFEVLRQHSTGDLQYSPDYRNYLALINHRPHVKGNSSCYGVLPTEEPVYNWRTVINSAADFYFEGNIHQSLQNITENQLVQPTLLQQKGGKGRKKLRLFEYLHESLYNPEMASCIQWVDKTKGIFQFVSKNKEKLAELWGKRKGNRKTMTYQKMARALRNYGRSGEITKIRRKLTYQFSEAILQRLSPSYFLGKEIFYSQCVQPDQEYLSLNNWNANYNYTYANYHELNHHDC
Procedure, shortened: as §1

[13] = target: ELF4 (Homo sapiens, UniProt Q99607 1-663); settings: protein: recombinant; tags: N-terminal GST; dsDNA, one strand shown
Sequence of ELF4 (Q99607 whole entry): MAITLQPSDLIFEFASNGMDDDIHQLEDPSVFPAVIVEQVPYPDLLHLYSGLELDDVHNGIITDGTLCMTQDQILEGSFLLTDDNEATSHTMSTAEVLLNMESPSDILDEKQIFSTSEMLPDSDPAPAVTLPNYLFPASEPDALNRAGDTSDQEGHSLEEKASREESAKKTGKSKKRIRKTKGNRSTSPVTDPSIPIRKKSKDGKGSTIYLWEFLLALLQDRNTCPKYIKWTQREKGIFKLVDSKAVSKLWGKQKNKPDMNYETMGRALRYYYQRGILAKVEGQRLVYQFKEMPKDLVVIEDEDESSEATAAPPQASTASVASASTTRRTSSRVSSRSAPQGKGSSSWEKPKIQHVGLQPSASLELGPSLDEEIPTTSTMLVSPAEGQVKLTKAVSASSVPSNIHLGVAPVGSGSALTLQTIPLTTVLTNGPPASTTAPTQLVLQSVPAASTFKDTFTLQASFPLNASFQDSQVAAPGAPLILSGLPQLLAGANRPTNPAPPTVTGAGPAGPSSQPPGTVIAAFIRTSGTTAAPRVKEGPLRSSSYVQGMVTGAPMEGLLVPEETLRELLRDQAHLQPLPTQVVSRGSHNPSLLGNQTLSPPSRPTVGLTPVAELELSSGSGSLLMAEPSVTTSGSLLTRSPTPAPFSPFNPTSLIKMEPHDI
Procedure, shortened: as §1

[14] = target: T8, ELK4 (Homo sapiens, UniProt P28324-2 1-405); settings: protein: recombinant; tags: N-terminal GST; dsDNA, one strand shown
T8 sequence: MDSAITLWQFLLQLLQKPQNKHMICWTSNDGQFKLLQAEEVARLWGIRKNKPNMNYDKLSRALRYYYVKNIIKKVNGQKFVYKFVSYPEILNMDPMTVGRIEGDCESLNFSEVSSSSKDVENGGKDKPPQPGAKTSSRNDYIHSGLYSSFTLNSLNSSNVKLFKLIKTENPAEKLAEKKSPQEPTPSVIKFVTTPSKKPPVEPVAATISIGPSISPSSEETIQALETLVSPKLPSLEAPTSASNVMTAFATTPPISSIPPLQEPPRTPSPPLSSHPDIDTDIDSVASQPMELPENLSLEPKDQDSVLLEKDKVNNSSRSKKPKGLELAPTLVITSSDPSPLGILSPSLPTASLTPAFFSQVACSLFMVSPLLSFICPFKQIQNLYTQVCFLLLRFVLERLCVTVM
Procedure, shortened: as §1

[15] = target: T9, ETV2 (Homo sapiens, UniProt O00321 1-342); settings: protein: recombinant; tags: N-terminal GST; dsDNA, one strand shown
T9 sequence: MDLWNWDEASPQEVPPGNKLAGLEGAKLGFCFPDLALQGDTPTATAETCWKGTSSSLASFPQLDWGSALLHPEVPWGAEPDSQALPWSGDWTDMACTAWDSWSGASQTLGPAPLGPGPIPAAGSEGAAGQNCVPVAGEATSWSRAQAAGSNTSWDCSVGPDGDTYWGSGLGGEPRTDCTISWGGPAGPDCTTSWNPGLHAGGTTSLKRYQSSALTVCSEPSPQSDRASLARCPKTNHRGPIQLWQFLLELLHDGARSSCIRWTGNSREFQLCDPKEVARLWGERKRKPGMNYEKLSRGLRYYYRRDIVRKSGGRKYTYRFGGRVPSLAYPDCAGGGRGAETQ
Procedure, shortened: as §1

[16] = target: T10, ELF3 (Homo sapiens, UniProt P78545 1-371); settings: protein: recombinant; tags: N-terminal GST; dsDNA, one strand shown
T10 sequence: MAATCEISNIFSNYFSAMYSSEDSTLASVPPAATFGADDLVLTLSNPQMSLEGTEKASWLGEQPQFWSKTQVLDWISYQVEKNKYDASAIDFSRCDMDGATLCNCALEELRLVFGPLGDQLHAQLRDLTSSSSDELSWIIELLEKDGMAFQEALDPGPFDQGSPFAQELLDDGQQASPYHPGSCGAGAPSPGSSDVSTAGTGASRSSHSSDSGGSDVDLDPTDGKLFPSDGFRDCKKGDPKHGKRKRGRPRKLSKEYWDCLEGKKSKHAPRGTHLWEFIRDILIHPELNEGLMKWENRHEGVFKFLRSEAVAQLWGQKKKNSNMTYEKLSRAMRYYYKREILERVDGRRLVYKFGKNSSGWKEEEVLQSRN
Procedure, shortened: as §1

[17] = target: CRX (Homo sapiens, UniProt O43186 1-299); settings: protein: recombinant; tags: N-terminal GST; dsDNA, one strand shown
Sequence of CRX (O43186 whole entry): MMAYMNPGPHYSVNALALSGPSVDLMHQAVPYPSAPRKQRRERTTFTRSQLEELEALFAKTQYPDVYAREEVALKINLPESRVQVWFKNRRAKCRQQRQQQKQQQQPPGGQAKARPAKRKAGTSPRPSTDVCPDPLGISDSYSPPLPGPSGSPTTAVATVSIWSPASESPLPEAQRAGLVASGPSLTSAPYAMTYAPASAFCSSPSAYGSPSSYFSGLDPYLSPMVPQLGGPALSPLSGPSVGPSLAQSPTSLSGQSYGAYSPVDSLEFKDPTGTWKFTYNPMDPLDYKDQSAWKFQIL
Procedure, shortened: as §1

[18] = target: ETV1 (Homo sapiens, UniProt P50549 1-477); settings: protein: recombinant; tags: N-terminal GST; dsDNA, one strand shown
Sequence of ETV1 (P50549 whole entry): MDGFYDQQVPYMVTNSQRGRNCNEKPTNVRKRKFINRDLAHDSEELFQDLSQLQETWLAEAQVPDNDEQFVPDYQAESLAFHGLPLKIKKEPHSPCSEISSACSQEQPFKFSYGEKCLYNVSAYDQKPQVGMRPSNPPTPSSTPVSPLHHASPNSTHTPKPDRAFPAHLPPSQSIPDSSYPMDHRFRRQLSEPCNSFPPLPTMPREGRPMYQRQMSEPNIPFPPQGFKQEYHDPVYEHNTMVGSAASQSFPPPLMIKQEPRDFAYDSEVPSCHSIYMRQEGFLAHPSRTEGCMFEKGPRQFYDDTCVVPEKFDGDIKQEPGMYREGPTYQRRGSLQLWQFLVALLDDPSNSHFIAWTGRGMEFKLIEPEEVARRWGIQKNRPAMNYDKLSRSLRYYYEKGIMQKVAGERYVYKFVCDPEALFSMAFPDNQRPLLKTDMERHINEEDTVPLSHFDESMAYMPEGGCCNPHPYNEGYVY
Procedure, shortened: as §1

Row | Sequence | binding signal [1] | binding signal [2] | binding signal [3] | binding signal [4] | binding signal [5] | binding signal [6] | binding signal [7] | binding signal [8] | binding signal [9] | binding signal [10] | binding signal [11] | binding signal [12] | binding signal [13] | binding signal [14] | binding signal [15] | binding signal [16] | binding signal [17] | binding signal [18]
1 | GTATAA | 1.02 fold enrichment (6-mer frequency, TF over GST control) | 1.21 fold enrichment (6-mer frequency, TF over GST control) | 1.06 fold enrichment (6-mer frequency, TF over GST control) | 1.06 fold enrichment (6-mer frequency, TF over GST control) | 1.06 fold enrichment (6-mer frequency, TF over GST control) | 1.09 fold enrichment (6-mer frequency, TF over GST control) | 1.12 fold enrichment (6-mer frequency, TF over GST control) | 1.19 fold enrichment (6-mer frequency, TF over GST control) | 1.01 fold enrichment (6-mer frequency, TF over GST control) | 1.1 fold enrichment (6-mer frequency, TF over GST control) | 1.16 fold enrichment (6-mer frequency, TF over GST control) | 1.07 fold enrichment (6-mer frequency, TF over GST control) | 1.05 fold enrichment (6-mer frequency, TF over GST control) | 1.08 fold enrichment (6-mer frequency, TF over GST control) | 1.18 fold enrichment (6-mer frequency, TF over GST control) | 1.14 fold enrichment (6-mer frequency, TF over GST control) | 1.41 fold enrichment (6-mer frequency, TF over GST control) | 1.14 fold enrichment (6-mer frequency, TF over GST control)
2 | CCGAAA | 1.25 fold enrichment (6-mer frequency, TF over GST control) | 1.23 fold enrichment (6-mer frequency, TF over GST control) | 1.33 fold enrichment (6-mer frequency, TF over GST control) | 1.2 fold enrichment (6-mer frequency, TF over GST control) | 1.25 fold enrichment (6-mer frequency, TF over GST control) | 1.22 fold enrichment (6-mer frequency, TF over GST control) | 1.21 fold enrichment (6-mer frequency, TF over GST control) | 1.26 fold enrichment (6-mer frequency, TF over GST control) | 1.17 fold enrichment (6-mer frequency, TF over GST control) | 1.25 fold enrichment (6-mer frequency, TF over GST control) | 1.73 fold enrichment (6-mer frequency, TF over GST control) | 1.31 fold enrichment (6-mer frequency, TF over GST control) | 1.2 fold enrichment (6-mer frequency, TF over GST control) | 1.14 fold enrichment (6-mer frequency, TF over GST control) | 1.27 fold enrichment (6-mer frequency, TF over GST control) | 1.17 fold enrichment (6-mer frequency, TF over GST control) | 1.28 fold enrichment (6-mer frequency, TF over GST control) | 1.23 fold enrichment (6-mer frequency, TF over GST control)
